# Reference: the supplement of paper PMC9492666
# Tested on: HCC1937
# Assay: relative cell viability, compound + erastin, vs DMSO (fraction of DMSO control); higher = less growth inhibition
# Conditions: 72 h
# 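Also: viability read by CCK-8 kit in 96-well plates, part of a combination screen pairing lipid-metabolism-targeting compounds with erastin.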
row,SMILES,relative cell viability
1,O=C(NN1CCCCC1)c1nn(-c2ccc(Cl)cc2Cl)c(-c2ccc(C#Cc3ccc(C(F)(F)F)cc3)s2)c1CNS(=O)(=O)N1CCCC1 + CCOc1ccccc1-n1c(C(C)N2CCN(C(=O)COc3ccc(Cl)cc3)CC2)nc2ccccc2c1=O [erastin],0.496
2,CN(C)c1cccc(-c2c3c(=O)n(-c4ccccc4Cl)[nH]c3cc(=O)n2C)c1 + CCOc1ccccc1-n1c(C(C)N2CCN(C(=O)COc3ccc(Cl)cc3)CC2)nc2ccccc2c1=O [erastin],0.61
3,C[C@@H]1C(=O)O[C@H]2[C@H](O)[C@@]34O[C@@H]5OC(=O)[C@H](O)[C@@]56[C@H](C(C)(C)C)[C@H](O)C(OC3=O)[C@]64[C@@]12O (some centres undefined) [Ginkgolide C] + CCOc1ccccc1-n1c(C(C)N2CCN(C(=O)COc3ccc(Cl)cc3)CC2)nc2ccccc2c1=O [erastin],0.697
4,CCCCCCCCCCCCC/C=C/[C@@H](O)[C@@H](N)CO + CCOc1ccccc1-n1c(C(C)N2CCN(C(=O)COc3ccc(Cl)cc3)CC2)nc2ccccc2c1=O [erastin],0.248
5,C[C@H](CCOc1cccc(CC(=O)O)c1)N(Cc1cccc(C(F)(F)F)c1Cl)CC(c1ccccc1)c1ccccc1 + CCOc1ccccc1-n1c(C(C)N2CCN(C(=O)COc3ccc(Cl)cc3)CC2)nc2ccccc2c1=O [erastin],0.602
6,COc1ccc2c(c1)CCC1C2CCC2(C)C(NCCCCCCN3C(=O)C=CC3=O)CCC12 (centres undefined) + CCOc1ccccc1-n1c(C(C)N2CCN(C(=O)COc3ccc(Cl)cc3)CC2)nc2ccccc2c1=O [erastin],0.47
7,CCCCCCCCCCCCCCCC(=O)NCCO [Palmidrol] + CCOc1ccccc1-n1c(C(C)N2CCN(C(=O)COc3ccc(Cl)cc3)CC2)nc2ccccc2c1=O [erastin],0.91

# Tested on: MDA-MB-231
# Assay: as above
# Conditions: 72 h
row,SMILES,relative cell viability
1,O=C(NN1CCCCC1)c1nn(-c2ccc(Cl)cc2Cl)c(-c2ccc(C#Cc3ccc(C(F)(F)F)cc3)s2)c1CNS(=O)(=O)N1CCCC1 + CCOc1ccccc1-n1c(C(C)N2CCN(C(=O)COc3ccc(Cl)cc3)CC2)nc2ccccc2c1=O [erastin],0.395
2,CN(C)c1cccc(-c2c3c(=O)n(-c4ccccc4Cl)[nH]c3cc(=O)n2C)c1 + CCOc1ccccc1-n1c(C(C)N2CCN(C(=O)COc3ccc(Cl)cc3)CC2)nc2ccccc2c1=O [erastin],1.23
3,C[C@@H]1C(=O)O[C@H]2[C@H](O)[C@@]34O[C@@H]5OC(=O)[C@H](O)[C@@]56[C@H](C(C)(C)C)[C@H](O)C(OC3=O)[C@]64[C@@]12O (some centres undefined) [Ginkgolide C] + CCOc1ccccc1-n1c(C(C)N2CCN(C(=O)COc3ccc(Cl)cc3)CC2)nc2ccccc2c1=O [erastin],0.747
4,CCCCCCCCCCCCC/C=C/[C@@H](O)[C@@H](N)CO + CCOc1ccccc1-n1c(C(C)N2CCN(C(=O)COc3ccc(Cl)cc3)CC2)nc2ccccc2c1=O [erastin],0.363
5,C[C@H](CCOc1cccc(CC(=O)O)c1)N(Cc1cccc(C(F)(F)F)c1Cl)CC(c1ccccc1)c1ccccc1 + CCOc1ccccc1-n1c(C(C)N2CCN(C(=O)COc3ccc(Cl)cc3)CC2)nc2ccccc2c1=O [erastin],0.384
6,COc1ccc2c(c1)CCC1C2CCC2(C)C(NCCCCCCN3C(=O)C=CC3=O)CCC12 (centres undefined) + CCOc1ccccc1-n1c(C(C)N2CCN(C(=O)COc3ccc(Cl)cc3)CC2)nc2ccccc2c1=O [erastin],0.67
7,CCCCCCCCCCCCCCCC(=O)NCCO [Palmidrol] + CCOc1ccccc1-n1c(C(C)N2CCN(C(=O)COc3ccc(Cl)cc3)CC2)nc2ccccc2c1=O [erastin],0.938
